SMILES strings stand for the structures. Records with an inconclusive call do not appear. The source made the active and inactive calls. Calls come from the whole dose curve; as a rule, active = well fitted curve in the direction sought with a large enough effect; inconclusive = small, poorly fitted or top-dose-only effect, or another doubt; inactive = no such curve, though single readings can be large; an effect the other way counts as inactive or inconclusive.

Assay [1] in a line: qHTS of pediatric cancer cell lines to identify multiple opportunities for drug repurposing: Primary screen for A673 cells (AID 1347092). Note: nearly all actives have a fitted effect of over 45% in size. Note: potency is the fitted concentration of half-maximal effect. The essentials:
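A673 cells (500-1,000 cells/well in growth media) were pre-incubated 5 h at 37 degrees C, then exposed to compounds for 48 h. Viability was read as CellTiter-Glo luminescence; concentration-response curves came directly from the primary screen.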
In general terms: qHTS replaces the single test concentration by a dilution series.

The nature of assay [2]: qHTS of pediatric cancer cell lines to identify multiple opportunities for drug repurposing: Primary screen for SK-N-MC cells (AID 1347093). Note: potency is the fitted concentration of half-maximal effect. The procedure, abridged:
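Metabolically active cells were quantified by ATP-dependent luminescence (CellTiter-Glo, 15 min at room temperature) following 48 h treatment. Cells had been plated at 500-1,000 per well and settled for 5 h beforehand.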

Assay [3] in a line: qHTS of pediatric cancer cell lines to identify multiple opportunities for drug repurposing: Primary screen for BT-37 cells (AID 1347094). Note: potency is the fitted concentration of half-maximal effect. The procedure, abridged: (§1)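 Cells plated at 500-1,000/well in growth medium, compounds added after 5 h. MIPE tested at 11 points (from 0.78 nM), NPC at 8 points (from 0.59 nM). CellTiter-Glo luminescence after 48 h; concentration-response curves from primary screen.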

A short description of assay [4]: qHTS of pediatric cancer cell lines to identify multiple opportunities for drug repurposing: Primary screen for NB-EBc1 cells (AID 1347095). Note: potency is the fitted concentration of half-maximal effect. The essentials:
as §1

The nature of assay [5]: qHTS of pediatric cancer cell lines to identify multiple opportunities for drug repurposing: Primary screen for U-2 OS cells (AID 1347096). Note: nearly all actives have a fitted effect of over 50% in size. The essentials: (§2)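 Cells (500-1,000/well) in growth media were settled 5 h at 37 degrees C, then given compounds for 48 h. Viability was read as CellTiter-Glo luminescence. Primary runs used MIPE at 11 points (0.78 nM-46 µM) and NPC at 8 points (0.59 nM-46 µM); follow-ups used 11 points.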

Assay [6] in a line: qHTS of pediatric cancer cell lines to identify multiple opportunities for drug repurposing: Primary screen for Saos-2 cells (AID 1347097). Note: nearly all actives have a fitted effect of over 40% in size. Note: potency is the fitted concentration of half-maximal effect. The essentials: as §1
The nature of assay [7]: qHTS of pediatric cancer cell lines to identify multiple opportunities for drug repurposing: Primary screen for NB1643 cells (AID 1347099). Note: nearly all actives have a fitted effect of over 50% in size. Note: potency is the fitted concentration of half-maximal effect. The essentials:
as §1

Assay [8] can be described thus: qHTS of pediatric cancer cell lines to identify multiple opportunities for drug repurposing: Primary screen for LAN-5 cells (AID 1347100). Note: potency is the fitted concentration of half-maximal effect. The procedure, abridged: as §2
The nature of assay [9]: qHTS of pediatric cancer cell lines to identify multiple opportunities for drug repurposing: Primary screen for Rh18 cells (AID 1347102). Note: nearly all actives have a fitted effect of over 65% in size. The procedure, abridged: as §2
A short description of assay [10]: qHTS of pediatric cancer cell lines to identify multiple opportunities for drug repurposing: Primary screen for RD cells (AID 1347104). Note: nearly all actives have a fitted effect of over 55% in size. Note: potency is the fitted concentration of half-maximal effect. The procedure, abridged:
as §1

Assay [11] is described as follows: qHTS of pediatric cancer cell lines to identify multiple opportunities for drug repurposing: Primary screen for MG 63 (6-TG R) cells (AID 1347105). Note: nearly all actives have a fitted effect of over 50% in size. Note: potency is the fitted concentration of half-maximal effect. The essentials:
as §1

The nature of assay [12]: qHTS of pediatric cancer cell lines to identify multiple opportunities for drug repurposing: Primary screen for control Hh wild type fibroblast cells (AID 1347106).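 Note: series mostly up to about 46 µM; a drop in luminescence marks cytotoxicity and a rise apparent proliferation; nearly all actives have a fitted effect of over 55% in size.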 The essentials:
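Viability after 48 h compound treatment at 37C, 500-1,000 cells/well, read as ATP luminescence with CellTiter-Glo. Primary screens used 11-point (MIPE, 0.78 nM-46 µM) or 8-point (NPC, 0.59 nM-46 µM) final concentrations; follow-up screens used 11-point dilutions.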

The nature of assay [13]: qHTS of pediatric cancer cell lines to identify multiple opportunities for drug repurposing: Primary screen for Rh30 cells (AID 1347107). Note: series mostly up to about 46 µM; nearly all actives have a fitted effect of over 75% in size. The procedure, abridged: as §2
The nature of assay [14]: qHTS of pediatric cancer cell lines to identify multiple opportunities for drug repurposing: Primary screen for Rh41 cells (AID 1347108). Note: nearly all actives have a fitted effect of over 70% in size. Note: potency is the fitted concentration of half-maximal effect. The procedure, abridged:
as §1

The nature of assay [15]: qHTS of pediatric cancer cell lines to identify multiple opportunities for drug repurposing: Primary screen for BT-12 cells (AID 1347101). Note: nearly all actives have a fitted effect of over 25% in size. Note: potency is the fitted concentration of half-maximal effect. The essentials:
(§3)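 Cells (500-1,000/well) rested 5 h, then received compounds for 48 h; metabolically active cells were measured by CellTiter-Glo luminescence. Final concentrations spanned up to 46 µM (MIPE, 11-point) or 0.59 nM-46 µM (NPC, 8-point) in primary screens, 11-point in follow-ups.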

The nature of assay [16]: qHTS of pediatric cancer cell lines to identify multiple opportunities for drug repurposing: Primary screen for SJ-GBM2 cells (AID 1347091). The procedure, abridged: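 Eight- or eleven-point concentration series, 48 h treatment at 37 degrees C in growth media; readout CellTiter-Glo luminescence. Potency and efficacy were taken from the concentration-response curves.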
Assay [17] is described as follows: qHTS of pediatric cancer cell lines to identify multiple opportunities for drug repurposing: Primary screen for OHS-50 cells (AID 1347103). Note: nearly all actives have a fitted effect of over 40% in size. Note: potency is the fitted concentration of half-maximal effect. The essentials:
as §3

Assay [18] is described as follows: qHTS of pediatric cancer cell lines to identify multiple opportunities for drug repurposing: Primary screen for SK-N-SH cells (AID 1347098). Note: nearly all actives have a fitted effect of over 65% in size. Note: potency is the fitted concentration of half-maximal effect. The essentials:
as §3

Assay [19] is described as follows: qHTS of pediatric cancer cell lines to identify multiple opportunities for drug repurposing: Confirmatory screen for NB1643 cells (AID 1347109). Note: nearly all actives have a fitted effect of over 45% in size. The procedure, abridged:
as §2

Turning to `CNC(=O)c1ccc(N2C(=S)N(c3ccc(C#N)c(C(F)(F)F)c3)C(=O)C2(C)C)cc1F`, the Potency entry in assay [1], in assay [2], in assay [3], in [4], in assay [5] and in assay [6] was “inactive” each time. Further, the Potency entry in [7], in assay [8], in assay [9], in [10], in [11] and in assay [12] was “inactive” each time. In addition, the Potency result in assay [13] and in assay [14] was “inactive” in each case.
With `COCCNCCCn1c(C(=O)CF)c(-c2ccc(C)cc2)c2c(N)ncnc21`, the Potency in [1] is 23.5 µM (active). For the same compound, the Potency result in [3], in assay [4], in assay [5], in assay [8], in [15] and in assay [10] was “inactive” throughout. In addition, the Potency result in [14] is “inactive”.
For the compound `NNCCc1ccccc1`, the Potency result in [16], in assay [3], in assay [4], in assay [6], in assay [9] and in [17] was “inactive” in each case. In addition, the Potency result in assay [10], in [11], in assay [12], in [13] and in assay [14] was “inactive” each time.
For the compound `CCc1cc(Nc2nccc(-c3c(-c4ccc(OC)c(C(=O)Nc5c(F)cccc5F)c4)nc4ccccn34)n2)c(OC)cc1N1CCC(N2CCN(S(C)(=O)=O)CC2)CC1`, the Potency result in assay [16], in [5], in [7] and in assay [9] was “inactive” throughout. The figures for the Potency in assay [6], in assay [18] and in assay [11] were 18.7 µM (active), 21.5 µM (active) and 18.7 µM (active), respectively.
Turning to `CCOc1cc(C(=O)Nc2ccc(Cl)c(-c3nc4ccccc4[nH]3)c2)cc(OCC)c1OCC`, the Potency result in assay [16], in [4], in assay [15], in assay [9], in [17] and in assay [11] was “inactive” throughout. Further, the Potency in assay [18] was 5.41 µM (active); in assay [7], 11.8 µM (active); in assay [10] it was 2.96 µM (active).
Consider `CC(C)(Sc1ccc(CCN(CCCCC2CCCCC2)C(=O)NC2CCCCC2)cc1)C(=O)O`, for which the Potency in [1] was 18.7 µM (active); in assay [2], 23.5 µM (active); in [3], 21.7 µM (active); in assay [4], 20.9 µM (active); in assay [6] it was 23.5 µM (active); in [7], 14.8 µM (active). Also, the Potency in assay [8] was 20.9 µM (active). The Potency result in assay [5], in assay [9], in assay [17], in assay [12] and in assay [13] was “inactive” in each case.
Turning to `C[C@@H]1CN(Cc2ccc(F)cc2)[C@@H](C)CN1C(=O)c1cc2c(C(=O)C(=O)N(C)C)cn(C)c2cc1Cl`, the Potency in assay [1] was 14.8 µM (active); in [2], 0.0372 µM (active); in [7], 2.64 µM (active); in assay [10] it was 0.833 µM (active); in [14] it was 14.8 µM (active). Also, the Potency result in [3] and in assay [9] was “inactive” each time.
On to `CC(C)C[C@H](NC(=O)[C@@H](O)[C@H](N)Cc1ccccc1)C(=O)O`, for which the Potency in [2] is 29.6 µM (active); in [3], 27.3 µM (active); in assay [6] it was 18.7 µM (active); in assay [18], 24.1 µM (active); in [15], 30.6 µM (active); in assay [17] it was 19.3 µM (active). The Potency in assay [10] was 37.2 µM (active); in [14] it was 23.5 µM (active). Besides, the Potency entry in [5] and in assay [12] was “inactive” each time.
`Cc1cc(SCc2sc(-c3ccc(C(F)(F)F)cc3)nc2C)ccc1OCC(=O)O`: the Potency result in assay [1], in assay [3], in [4], in assay [5], in assay [6] and in assay [8] was “inactive” in each case. In addition, the Potency result in [9], in [10], in [11], in [12] and in assay [13] was “inactive” in each case. The Potency in assay [2] is 18.7 µM (active).
For the compound `Nc1ncnc2nc(-c3ccc(N4CCOCC4)nc3)cc(-c3cccc(Br)c3)c12`, the Potency entry in assay [16], in [4], in assay [6], in [11] and in assay [12] was “inactive” throughout.
Turning to `O=C(c1cc(Cc2n[nH]c(=O)c3ccccc23)ccc1F)N1CCN(C(=O)C2CC2)CC1`, the Potency is 5.9 µM (active) in assay [1]; 7.43 µM (active) in assay [2]; 10.5 µM (active) in [4]; 21.5 µM (active) in [18]; 14.8 µM (active) in assay [7]; 14.8 µM (active) in assay [8]. Further, the Potency in assay [17] is 24.3 µM (active). The Potency entry in [5], in assay [9] and in [19] was “inactive” each time.
As for `CC(=O)NC(C)c1ccc(Oc2ccc(OC(C)C)cc2)cc1` (configuration not stated), the Potency in assay [1] was 23.5 µM (active); in assay [6], 18.7 µM (active); in assay [15], 19.3 µM (active). For the same compound, the Potency result in assay [5], in assay [18] and in assay [12] was “inactive” in each case.
As for `O=c1ncn2nc(Sc3ccc(F)cc3F)ccc2c1-c1c(Cl)cccc1Cl`, the Potency entry in assay [4], in assay [7], in assay [9], in assay [10], in assay [11] and in assay [12] was “inactive” each time. The Potency entry in assay [13] is “inactive”.
For `CC1(C)Cc2c(-c3ccccc3)c(-c3ccc(Cl)cc3)c(CC(=O)O)n2C1`, the Potency is 26.4 µM (active) in [2] and 33.2 µM (active) in assay [6]. Moreover, the Potency result in [5], in assay [9] and in [12] was “inactive” in each case.
Consider `COCC(=O)NCC=Cc1ccc2ncnc(Nc3ccc(Oc4ccc(C)nc4)c(C)c3)c2c1`, for which the Potency in assay [1] was 4.69 µM (active); in [6] it was 16.6 µM (active); in assay [7], 20.9 µM (active); in assay [8], 18.7 µM (active); in assay [15], 19.3 µM (active). The Potency result in assay [5], in assay [11] and in assay [12] was “inactive” each time.
For the compound `O=S(=O)(N=Cc1c(O)ccc2ccccc12)c1cccs1`, the Potency was 9.35 µM (active) in assay [2], 18.7 µM (active) in [6], 2.35 µM (active) in assay [11] and 3.72 µM (active) in [14]. Further, the Potency entry in assay [3], in assay [5], in assay [18], in assay [8], in [9] and in assay [10] was “inactive” each time. Moreover, the Potency entry in assay [13] was “inactive”.

The record behind these values is PubChem BioAssay (NCATS).
